In PubChem BioAssay AID2284144 (EPA ToxCast):
Active and inactive are the calls of the source. The calls were made as follows: active = hit-call score of the fitted dose curve at least 0.9, where 1 is the maximum; inactive = score below 0.9.

Each compound was assayed against human Adrenoceptor alpha2C Antagonism, ADRA2C (gene 152) (UniProt P18825) (assay: ERF_TW_GPCR_hADRA2C: Eurofins (ERF) G Protein-Coupled Receptor (GPCR) Radioligand Binding LeadHunter Assay for human Adrenoceptor alpha2C Antagonism).
human Adrenoceptor alpha2C Antagonism, ADRA2C (gene 152), sequence (P18825 whole entry, looked up): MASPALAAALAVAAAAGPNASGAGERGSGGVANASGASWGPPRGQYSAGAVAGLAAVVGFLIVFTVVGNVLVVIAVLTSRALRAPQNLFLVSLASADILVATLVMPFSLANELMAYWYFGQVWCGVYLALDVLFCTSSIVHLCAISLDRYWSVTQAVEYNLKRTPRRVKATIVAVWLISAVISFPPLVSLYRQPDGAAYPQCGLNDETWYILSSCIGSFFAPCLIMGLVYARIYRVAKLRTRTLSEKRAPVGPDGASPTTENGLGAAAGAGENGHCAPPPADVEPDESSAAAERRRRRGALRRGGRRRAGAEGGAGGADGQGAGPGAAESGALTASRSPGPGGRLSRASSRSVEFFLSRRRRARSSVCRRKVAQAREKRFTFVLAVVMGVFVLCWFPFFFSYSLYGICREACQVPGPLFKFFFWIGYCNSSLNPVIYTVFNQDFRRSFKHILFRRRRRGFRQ
Protocol: ERF_TW_GPCR_hADRA2C is a biochemical, single-readout assay that uses extracted gene-proteins in a cell-free assay. Measurements were taken 1 hour after chemical dosing in a 96-well plate. See alpha2C Human Adrenoceptor GPCR Binding (Antagonist Radioligand) Assay, Panlabs.ERF_TW_GPCR_hADRA2C is an assay component calculated from the ERF_TW_GPCR_hADRA2C assay. It is designed to measure radioligand binding using a type of binding reporter as detected by scintillation counting with radiometry technology.Data from the assay component ERF_TW_GPCR_hADRA2C was analyzed at the assay endpoint, ERF_TW_GPCR_hADRA2C, in the positive analysis fitting direction relative to DMSO as the negative control and baseline of activity. Using a type of binding reporter, loss-of-signal activity can be used to understand changes in radioligand binding as they relate to gene ADRA2C. To generalize the intended target to other relatable targets, this assay endpoint is annotated to the gpcr intended target family, where the subfamily is adrenoceptor.
Human recombinant adrenergic alpha2C receptor expressed in CHO-K1 cells are used in modified Tris-HCl buffer pH 7.4. A 2 ug aliquot of membrane is incubated with 0.5 nM [3H]Rauwolscine for 60 minutes at 25C. […] Membranes are filtered and washed, the filters are then counted to determine [3H]Rauwolscine specifically bound. […]

Row | SMILES | AC50
1 | O=C(/C=C/c1ccc(O)cc1)CC(=O)/C=C/c1ccc(O)cc1 | 0.602 µM (active)
